Experimental data taken from PubChem BioAssay (NCATS).
Records with an inconclusive call do not appear. Activity calls are given as the source filed them. Unless noted, calls come from the whole dose curve; as a rule, active = well fitted curve in the direction sought with a large enough effect; inconclusive = small, poorly fitted or top-dose-only effect, or another doubt; inactive = no such curve, though single readings can be large; an effect the other way counts as inactive or inconclusive.

How the values were obtained:
[1] = target: Lysosomal acid glucosylceramidase (Homo sapiens) (UniProt P04062); test: Glucocerebrosidase-p2 (AID 348; in the data active = potency below about 10 µM; note: potency is the fitted concentration of half-maximal effect); details: purified GBA, blue fluorogenic substrate, 40 min
Method in brief: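 Normal human glucocerebrosidase (0.2 nM) with blue fluorogenic substrate (80 uM final) in citrate/phosphate pH 5.9 with 10mM sodium taurocholate, 0.01% tween-20; 40 min RT, NaOH/glycine stop; fluorescence Ex 365/Em 440; AC50 from a titration from 0.6 nM upwards.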

[2] = NFAT Signaling Pathway (AID 444; active = well fitted curve in either direction with a large enough effect, not every such curve was filed as active;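 note: carbachol stimulus at about its EC50 of 1 µM final; % is set by controls: 0 for no effect and ±100 for the full control effect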); details: Jurkat NFAT-bla M1, carbachol, beta-lactamase ratio, 5 h; at 7.69 µM (top of the series) unless noted
Method in brief: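 Jurkat cells carrying an NFAT-driven β-lactamase reporter and co-transfected muscarinic M1 receptor were treated with compound plus carbachol (1 uM final, an EC50 level) for 5 h at 37 °C. CCF4 loading followed for 1 h at RT; 460/530 nm ratio gave %activity.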

[3] = Stat Signaling Pathway (AID 446; active = well fitted curve in either direction with a large enough effect, not every such curve was filed as active;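 note: ME-180 cervical cancer cells given 40 pM IL-6 alongside compound; SIE-controlled beta-lactamase reporter measured as 460/530 nm FRET emission ratio; % is set by controls: 0 for no effect and ±100 for the full control effect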); details: ME-180 SIE beta-lactamase reporter, IL-6 stimulated, 5 h; at 7.69 µM (top of the series) unless noted
Method in brief: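 Compound effects on IL-6-induced STAT reporter activity were measured in ME-180 cells. After overnight culture, cells were co-treated with 40 pM IL-6 for 5 hrs before beta-lactamase substrate loading at room temperature.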

[4] = target: Glucocorticoid receptor (Homo sapiens) (UniProt P04150); test: GR-GFP Redistribution (AID 450;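 active = compounds whose dose series gives a full or clear partial fitted curve of increased nuclear translocation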; note: potency is the fitted concentration of half-maximal effect); details: U2OS GR-GFP nuclear translocation, laser cytometry, 2 h
[5] = target: Glucocorticoid receptor (Homo sapiens) (UniProt P04150); test: GR-EFC Redistribution (AID 451; calls by dose curve; note: potency is the fitted concentration of half-maximal effect); details: CHO-K1 GR-EFC translocation, beta-gal luminescence, 2 h
Method in brief: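 CHO-K1 cells stably expressing nuclear-localized β-gal enzyme acceptor and GR fused C-terminally to the enzyme donor fragment; ligand-driven nuclear translocation restores β-gal by complementation. Compounds titrated up to 46 uM final, 2 h at 37 °C; luminescence read.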

[6] = target: Mitogen-activated protein kinase 10 (Mus musculus) (UniProt Q61831); test: JNK3 AlphaScreen Assay (AID 530; active = well fitted curve in either direction with a large enough effect, not every such curve was filed as active;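 note: kinase came from lysate of stimulated human HepG2 cells; signal reports phosphorylation of biotinylated GST-cJun 1-79 at Ser73 with 10 µM ATP; % is set by controls: 0 for no effect and ±100 for the full control effect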); details: JNK3 lysate, c-Jun phosphorylation; series mostly up to 57.1 µM
Method in brief: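 Phosphorylation of biotinylated GST-cJun(1-79) at Ser73 is measured by AlphaScreen proximity luminescence. Enzyme is JNK3 in HepG2 lysates activated with interleukin-1beta and tumor necrosis factor alpha; ATP is 10 uM final.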

[7] = target: 3',5'-cyclic-AMP phosphodiesterase 4B (Homo sapiens) (UniProt Q07343); test: qHTS Assay for Inhibitors of PDE-IV (AID 607; active = well fitted activation curve with a large enough effect in the main read-out, with a control signal flat, not every such curve was filed as active; note: % of control where 0% means no effect); details: HEK293 ACTOne CNG channel cells, membrane potential fluorescence; series mostly up to 22.9 µM
Method in brief: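 ACTOne HEK293 cells carry a modified cAMP-gated CNG channel and express endogenous PDE4; plated 1000 cells/well, compounds up to 22.9 uM final. Membrane-potential dye fluorescence (ex 535/em 590) was read; parental cells received 10 uM forskolin + 100 uM RO 20-1724.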

[8] = Confirmation and Secondary Assay for Modulators of Hemoglobin Beta Chain Splicing at IVS2 654 locus (AID 910); details: HeLa EGFP-654 splicing reporter, GFP fluorescence, 48 h; series mostly up to 38.3 µM;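 note: per-well total GFP intensity by laser scanning cytometry after 2-day treatment; % of control where 0% means no effect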
Method in brief: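 HeLa cells stably carrying EGFP interrupted by mutant beta-globin IVS2-654 intron (CMV-driven) were treated with compound for 2 days at 37C; corrected splicing was scored as total peak GFP intensity per well (488 nm excitation, 500-520 nm emission).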

[9] = Confirmation and Secondary Assay for Modulators of Hemoglobin Beta Chain Splicing at IVS2 705 locus (AID 930); details: HeLa EGFP-705 splicing reporter, GFP fluorescence, 48 h; series mostly up to 38.3 µM;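 note: HeLa cells stably expressing the EGFP-705 splicing reporter; % of control where 0% means no effect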
Method in brief: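 Restored EGFP fluorescence after 2-day compound exposure reports splicing correction in IVS2-705 EGFP reporter HeLa cells; positive control was 500 nM splice-blocking PNA oligo. Signal measured as well total peak GFP intensity (488 nm excitation).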

[10] = qHTS Assay for Lipid Storage Modulators (AID 1519; calls by dose curve); details: Drosophila S3 cells, BODIPY lipid droplet/cell ratio, laser cytometry, cells loaded with oleic acid; for activity change, negative = inhibition: at 57.5 µM (top of the series)
Method in brief: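 Cells seeded at 5,000 per well were treated with compounds over a concentration series and loaded with oleic acid (400 uM, as added). Lipid droplet fluorescence (488 nm excitation, 500-530 nm channel) was read by laser-scanning cytometry and normalized to 20 uM Triacsin C.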

[11] = Primary qHTS for small molecule stabilizers of the endoplasmic reticulum resident proteome: Secreted ER Calcium Modulated Protein (SERCaMP) assay (AID 1508630); details: SH-SY5Y GLuc-SERCaMP (Gaussia luciferase released on ER calcium loss) secretion, thapsigargin, luminescence; series mostly up to 38.4 µM; note: % is set by controls: 0 for no effect and ±100 for the full control effect
Method in brief: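 The SH-SY5Y reporter protocol was run at 3 concentrations up to 38.3 uM (primary) or 11 concentrations (follow-up): 16 h compound, 100 nM thapsigargin for 4 h, then extracellular luciferase luminescence.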

[12] = target: Cytochrome P450 1A2 (Homo sapiens) (UniProt P05177); test: p450-cyp1a2 (AID 410; calls by dose curve; note: potency is the fitted concentration of half-maximal effect); details: recombinant CYP1A2, luciferin-ME demethylation, luminescence; series mostly up to 57 µM
Method in brief: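 O-Demethylation of luciferin 6' methyl ether by human CYP1A2 is monitored as luciferase luminescence. Substrate sits at Km (100uM); enzyme is 20nM. Values are scaled to 57 uM furafylline as maximal inhibition.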

[13] = target: Cytochrome P450 3A4 (Homo sapiens) (UniProt P08684); test: qHTS Assay for Activators of Cytochrome P450 3A4 (AID 885); details: recombinant CYP3A4, Luciferin-PPXE luminescence, 60 min; series mostly up to 57.1 µM; note: nearly all actives have a fitted effect of over 65% in size
Method in brief: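 CYP3A4 activity: Luciferin-PPXE O-dealkylation, 25uM substrate, 200mM KPO4, RT throughout. Read-out is luciferase luminescence; higher values reflect activation.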

[14] = qHTS Assay for Identification of Small Molecule Agonists for Hypoxia Response Element Signaling Pathway (AID 914; active = well fitted activation curve with a large enough effect in the signal ratio, with a control signal flat, not every such curve was filed as active; the % refers to the signal ratio; note: potency is the fitted concentration of half-maximal effect); details: ME-180 HRE-bla reporter, beta-lactamase ratio, CoCl2, 17 h; activation: stronger effect = higher value
Method in brief: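 AC50 values come from titration-series %Activity, taken as the 460/530nm ratio of CCF4 fluorescence (excitation 405nm). CellSensor HRE-bla ME-180 cells were treated 17 hours at 37 C with compound plus an EC50 level of CoCl2.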

[15] = AP1 Signaling Pathway (AID 357; active = well fitted curve in either direction with a large enough effect, not every such curve was filed as active); details: ME-180 (cervical carcinoma) AP-1-bla reporter, EGF-induced, beta-lactamase ratio, 5 h; at 7.69 µM (top of the series) unless noted
Method in brief: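 A ratiometric CCF4 readout (405 nm excitation; 460 and 530 nm emission) quantified AP-1-driven beta-lactamase in ME-180 cells after 5 h with compound and EC50 EGF; AC50 values were derived for activators and inhibitors.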

[16] = target: Cytochrome P450 3A4 (Homo sapiens) (UniProt P08684); test: qHTS Assay for Inhibitors and Substrates of Cytochrome P450 3A4 (AID 884); details: recombinant CYP3A4, Luciferin-PPXE luminescence; series mostly up to 57.1 µM; note: potency is the fitted concentration of half-maximal effect; nearly all actives have a fitted effect of over 50% in size
Method in brief: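 Luminescent readout of luciferin produced by CYP3A4 (20 nM) dealkylation of Luciferin-PPXE, 25 uM (its KM). NADPH-driven reaction ran 60 min at RT after 10 min compound preincubation; data scaled to 57 uM ketoconazole as 100% inhibition.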

[17] = target: Ubiquitin carboxyl-terminal hydrolase 1 (Homo sapiens) (UniProt O94782); test: Inhibitors of USP1/UAF1: Pilot qHTS (AID 504865); details: purified USP1/UAF1, Ub-rhodamine cleavage fluorescence; series mostly up to 54.9 µM; note: potency is the fitted concentration of half-maximal effect; nearly all actives have a fitted effect of over 35% in size
Method in brief: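 USP1/UAF1 complex (1nM) preincubated with compound 15 min at room temperature, then Ub-Rho substrate (150nM final) added. Fluorescence read kinetically at 480/540 nm, 6 reads every 60 seconds. Buffer: 50mM HEPES pH 7.8, 0.5mM EDTA, 0.1 mg/ml BSA, 1mM TCEP, 0.01% Tween-20.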

[18] = measured here: cell count channel max response
[19] = measured here: lipid channel max response

Sequence of 3',5'-cyclic-AMP phosphodiesterase 4B (Homo sapiens) (Q07343 whole entry, looked up): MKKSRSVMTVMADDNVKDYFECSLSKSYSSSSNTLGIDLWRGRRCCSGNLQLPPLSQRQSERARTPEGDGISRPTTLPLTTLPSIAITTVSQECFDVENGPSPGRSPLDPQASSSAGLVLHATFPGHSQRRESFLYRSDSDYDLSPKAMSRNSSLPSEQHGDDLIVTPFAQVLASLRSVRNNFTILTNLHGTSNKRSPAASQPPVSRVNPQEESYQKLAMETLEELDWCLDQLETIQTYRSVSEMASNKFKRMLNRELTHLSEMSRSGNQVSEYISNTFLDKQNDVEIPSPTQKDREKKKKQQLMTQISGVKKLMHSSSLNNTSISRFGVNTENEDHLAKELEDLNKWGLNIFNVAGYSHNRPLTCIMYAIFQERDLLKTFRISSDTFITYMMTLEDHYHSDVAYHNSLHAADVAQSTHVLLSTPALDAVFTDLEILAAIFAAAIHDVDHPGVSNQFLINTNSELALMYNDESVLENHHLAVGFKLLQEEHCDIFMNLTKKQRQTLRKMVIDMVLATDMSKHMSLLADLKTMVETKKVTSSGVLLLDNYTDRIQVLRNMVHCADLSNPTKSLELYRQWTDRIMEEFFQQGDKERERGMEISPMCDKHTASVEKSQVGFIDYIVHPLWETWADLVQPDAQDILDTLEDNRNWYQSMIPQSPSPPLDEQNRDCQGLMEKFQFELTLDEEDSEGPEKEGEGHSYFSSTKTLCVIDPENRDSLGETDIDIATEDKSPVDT
Sequence of Cytochrome P450 1A2 (Homo sapiens) (P05177 whole entry, looked up): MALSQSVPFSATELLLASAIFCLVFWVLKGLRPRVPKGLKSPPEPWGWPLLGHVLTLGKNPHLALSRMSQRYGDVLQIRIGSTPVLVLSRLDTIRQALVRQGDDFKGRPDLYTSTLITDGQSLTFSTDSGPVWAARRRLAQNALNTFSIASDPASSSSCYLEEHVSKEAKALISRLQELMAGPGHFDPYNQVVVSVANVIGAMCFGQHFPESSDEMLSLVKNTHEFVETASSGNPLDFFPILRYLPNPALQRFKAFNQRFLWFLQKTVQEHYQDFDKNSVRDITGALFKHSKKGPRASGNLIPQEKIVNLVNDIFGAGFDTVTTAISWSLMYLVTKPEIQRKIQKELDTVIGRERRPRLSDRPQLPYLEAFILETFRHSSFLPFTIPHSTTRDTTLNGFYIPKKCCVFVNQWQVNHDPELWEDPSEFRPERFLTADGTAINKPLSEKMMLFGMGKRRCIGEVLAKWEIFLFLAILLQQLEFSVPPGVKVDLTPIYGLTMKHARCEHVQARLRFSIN
Sequence of Cytochrome P450 3A4 (Homo sapiens) (P08684 whole entry, looked up): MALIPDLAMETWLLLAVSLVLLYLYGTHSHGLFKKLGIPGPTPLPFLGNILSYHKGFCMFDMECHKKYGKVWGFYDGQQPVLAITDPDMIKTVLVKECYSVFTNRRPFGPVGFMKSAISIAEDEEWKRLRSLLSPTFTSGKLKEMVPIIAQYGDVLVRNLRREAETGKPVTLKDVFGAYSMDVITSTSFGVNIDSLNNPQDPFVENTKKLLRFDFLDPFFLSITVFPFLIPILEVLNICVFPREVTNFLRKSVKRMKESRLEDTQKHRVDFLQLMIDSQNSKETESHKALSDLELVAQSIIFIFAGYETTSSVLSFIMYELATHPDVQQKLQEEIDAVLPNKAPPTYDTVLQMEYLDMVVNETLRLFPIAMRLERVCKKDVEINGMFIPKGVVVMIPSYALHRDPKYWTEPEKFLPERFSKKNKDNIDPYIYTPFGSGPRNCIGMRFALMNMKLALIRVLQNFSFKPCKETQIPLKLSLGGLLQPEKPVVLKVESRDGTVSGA
Sequence of Glucocorticoid receptor (Homo sapiens) (P04150 whole entry, looked up, the tested form may be a part): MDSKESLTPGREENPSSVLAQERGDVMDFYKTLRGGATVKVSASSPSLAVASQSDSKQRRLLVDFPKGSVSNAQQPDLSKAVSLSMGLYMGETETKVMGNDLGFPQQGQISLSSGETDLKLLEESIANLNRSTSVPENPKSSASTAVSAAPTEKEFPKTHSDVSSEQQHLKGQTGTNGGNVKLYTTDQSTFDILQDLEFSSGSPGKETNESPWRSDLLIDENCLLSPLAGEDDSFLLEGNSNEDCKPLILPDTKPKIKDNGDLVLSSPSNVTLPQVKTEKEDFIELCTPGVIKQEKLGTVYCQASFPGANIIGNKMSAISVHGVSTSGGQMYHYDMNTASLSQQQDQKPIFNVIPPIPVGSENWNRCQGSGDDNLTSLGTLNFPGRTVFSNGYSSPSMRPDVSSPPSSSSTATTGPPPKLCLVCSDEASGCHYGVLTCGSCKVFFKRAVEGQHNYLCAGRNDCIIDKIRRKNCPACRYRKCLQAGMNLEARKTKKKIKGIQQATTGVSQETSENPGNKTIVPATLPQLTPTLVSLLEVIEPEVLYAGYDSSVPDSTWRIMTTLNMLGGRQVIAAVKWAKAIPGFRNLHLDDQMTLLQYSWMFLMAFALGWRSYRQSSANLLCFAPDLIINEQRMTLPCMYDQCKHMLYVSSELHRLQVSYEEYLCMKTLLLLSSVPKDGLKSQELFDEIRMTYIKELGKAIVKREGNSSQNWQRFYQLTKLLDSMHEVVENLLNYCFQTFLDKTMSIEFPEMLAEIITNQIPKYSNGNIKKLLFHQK
Sequence of Lysosomal acid glucosylceramidase (Homo sapiens) (P04062 whole entry, looked up): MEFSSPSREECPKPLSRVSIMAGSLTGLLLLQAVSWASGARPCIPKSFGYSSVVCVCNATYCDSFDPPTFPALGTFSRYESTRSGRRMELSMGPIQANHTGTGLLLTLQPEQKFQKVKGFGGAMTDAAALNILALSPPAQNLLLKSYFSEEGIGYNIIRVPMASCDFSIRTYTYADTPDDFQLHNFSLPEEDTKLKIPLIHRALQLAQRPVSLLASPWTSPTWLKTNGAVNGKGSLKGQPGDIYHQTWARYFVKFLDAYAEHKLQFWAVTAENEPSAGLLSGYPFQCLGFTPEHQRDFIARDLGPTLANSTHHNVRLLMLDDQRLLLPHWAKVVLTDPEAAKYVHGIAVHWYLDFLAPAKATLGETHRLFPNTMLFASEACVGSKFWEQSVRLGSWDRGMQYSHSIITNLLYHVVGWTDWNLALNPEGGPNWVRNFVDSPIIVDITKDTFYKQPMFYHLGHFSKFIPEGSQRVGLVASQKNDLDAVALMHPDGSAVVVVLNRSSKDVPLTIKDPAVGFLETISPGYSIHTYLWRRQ
Sequence of Ubiquitin carboxyl-terminal hydrolase 1 (Homo sapiens) (O94782 whole entry, looked up): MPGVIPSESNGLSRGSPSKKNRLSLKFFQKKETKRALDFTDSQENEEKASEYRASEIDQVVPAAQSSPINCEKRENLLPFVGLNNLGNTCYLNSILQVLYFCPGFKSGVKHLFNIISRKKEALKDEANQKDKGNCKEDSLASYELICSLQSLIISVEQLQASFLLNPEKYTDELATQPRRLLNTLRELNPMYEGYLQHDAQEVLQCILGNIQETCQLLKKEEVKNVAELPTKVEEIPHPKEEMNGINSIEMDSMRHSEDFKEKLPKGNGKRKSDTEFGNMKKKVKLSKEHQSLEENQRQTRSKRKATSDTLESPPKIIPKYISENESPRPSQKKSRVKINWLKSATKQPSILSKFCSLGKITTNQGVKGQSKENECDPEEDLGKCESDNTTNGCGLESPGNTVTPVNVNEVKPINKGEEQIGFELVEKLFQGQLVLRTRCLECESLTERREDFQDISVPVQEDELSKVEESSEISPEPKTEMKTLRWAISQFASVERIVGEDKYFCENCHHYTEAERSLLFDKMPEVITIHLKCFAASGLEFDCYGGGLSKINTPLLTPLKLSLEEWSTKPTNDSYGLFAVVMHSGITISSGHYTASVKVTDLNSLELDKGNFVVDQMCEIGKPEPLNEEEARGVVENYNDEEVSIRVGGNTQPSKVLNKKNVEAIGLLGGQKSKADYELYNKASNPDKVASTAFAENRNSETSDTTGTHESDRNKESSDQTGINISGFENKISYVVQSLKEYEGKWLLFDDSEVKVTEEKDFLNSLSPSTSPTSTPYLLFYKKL

N#Cc1cccc(-c2ccc3ncnc(NCc4cccnc4)c3c2)c1
inactive: Potency [1] > 11.4 µM | activity change, negative = inhibition [2] 21.6% | activity, negative = inhibition [3] -12.3% | Potency [4] > 46 µM | Potency [5] > 46 µM | Potency [6] | Potency [7] | Potency [8] | outcome [9] | activity change, negative = inhibition [10] 7.68% | outcome [11]
12%: max response [10, 18]
20.4%: max response [10, 19]

COc1ccc(-c2nc3cnc(N4CCNCC4)nc3n(CCC#N)c2=O)cc1
25%: max response [10, 19]
active: Potency [12] 15.8 µM | Potency [14] 3.16 µM
inactive: Potency [1] > 11.4 µM | Potency [4] > 9.22 µM | Potency [5] > 46 µM | Potency [6] | Potency [7] | Potency [13] | activity change, negative = inhibition [10] 4.58% | outcome [11]
17%: max response [10, 18]

Cc1ccccc1-c1nc(NCc2cccnc2)c2ccccc2n1
inactive: activity change, negative = inhibition [15] -6.01% | activity change, negative = inhibition [2] -1.21% | activity, negative = inhibition [3] 3.29% | Potency [4] > 46 µM | Potency [5] > 46 µM | Potency [6] | Potency [13] | Potency [8] | outcome [9] | activity change, negative = inhibition [10] 1.87% | outcome [11]
-4.19%: max response [10, 19]
-7.11%: max response [10, 18]
active: Potency [12] 0.501 µM | Potency [16] 0.501 µM | Potency [17] 28.2 µM

COc1ccccc1CNc1ncnc2ccc(-c3c(C)noc3C)cc12
-7.6%: max response [10, 19]
active: Potency [12] 7.94 µM | Potency [14] 1.26 µM
-3.01%: max response [10, 18]
inactive: Potency [1] > 11.4 µM | Potency [4] > 46 µM | Potency [5] > 46 µM | Potency [6] | Potency [13] | Potency [8] | outcome [9] | activity change, negative = inhibition [10] -5.34% | outcome [11]

CC(=O)N1CCC2(CC1)CN(Cc1ccc(C#N)cc1)C2
inactive: Potency [1] > 11.4 µM | activity change, negative = inhibition [2] 0.883% | Potency [5] > 46 µM | Potency [6] | Potency [7] | activity change, negative = inhibition [10] -1.35% | outcome [11]
-0.217%: max response [10, 19]
-0.767%: max response [10, 18]

Cc1cccc(CNc2nc(-c3c(C)noc3C)nc3ccccc23)c1
4.27%: max response [10, 19]
inactive: Potency [1] > 11.4 µM | activity, negative = inhibition [3] -28.8% | Potency [4] > 46 µM | Potency [5] > 46 µM | Potency [6] | Potency [8] | outcome [9] | activity change, negative = inhibition [10] 11.8% | outcome [11]
-6.95%: max response [10, 18]

O=C(c1csnn1)N1CCC2(CCCN(C(c3ccccc3)c3ccccc3)C2)CC1
-8.95%: max response [10, 19]
-8.01%: max response [10, 18]
inactive: Potency [1] > 11.4 µM | activity change, negative = inhibition [2] 1.14% | activity, negative = inhibition [3] 18.5% | Potency [5] > 46 µM | Potency [6] | Potency [7] | activity change, negative = inhibition [10] -2.23% | outcome [11]
